PubChem BioAssay (NCI)
This is part of a sample that, as a whole, favours compounds with a hit. Of some 83,000 tested, about 20% had one in any assay.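 Cells were grown in 96-well plates and exposed to the test compound at a single concentration for 48 hours; results are reported as percent growth, with values below 10 considered active.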 Activity calls are given as the source filed them.

system: MDA-MB-468 breast; test: NCI-60 one-dose screen, 48 h (100 = growth as untreated, 0 = no growth, -100 = all killed); conditions: 10 µM unless noted

Row | SMILES | growth
1 | CC/C(=C\c1ccc(N(C)C)cc1)c1nc2ccccc2c(=O)[nH]1 | 91.4% (inactive)
2 | CC(=O)Nc1ccc(Sc2ccc([N+](=O)[O-])o2)cc1 | 4.76% (active)
3 | COC(=O)c1ccc(C2Nc3ccc(S(=O)(=O)Nc4ccc(C)c(C)c4)cc3C3OCCC23)cc1 (centres undefined) | 54.7% (inactive)
4 | COc1cc2nc(N3CCCC3)nc(NCCc3ccccc3)c2cc1OC | 6.66% (active)
5 | O=C1CN2CCC1C/C2=C\c1ccnc2c(Cl)cccc12 (centres undefined) | 90.8% (inactive)
6 | CC(=O)O[C@H]1CC2CCC3C(CC[C@@]4(C)C3C[C@H]([N+]3(C)CCCCC3)[C@@H]4OC(C)=O)[C@@]2(C)C[C@@H]1N1CCCCC1 (some centres undefined) | 106% (inactive)
7 | COc1ccc2nc3cc(Cl)ccc3c(N)c2c1 | -88.9% (active)
8 | CCOC(=O)C1=C(C(=O)OCC)N(c2cc(OC)c(OC)c(OC)c2)C(N)=C(C#N)C1c1cc(=O)[nH]c2ccccc12 (centres undefined) | 92% (inactive)
9 | CN(C)CCOc1ccc2c(c1)C(=O)/C(=C\c1ncc([N+](=O)[O-])n1C)C2 | -78.5% (active)
10 | CCCCCCCCn1ccc2cc(NC(=O)Cn3cc(CN4CCOCC4)nn3)ccc21 | 88.2% (inactive)
11 | CCCC(CC)(C(=O)Nc1ccc2nc(C)cc(N)c2c1)C(=O)Nc1ccc2nc(C)cc(N)c2c1 | 87% (inactive)
12 | c1cc(C2CCCCC2)ccc1OCCCCCCN1CCNCC1 | 1.63% (active)
13 | CCOC(=O)N[C@H]1CCc2cc(OC)c(OC)c(OC)c2-c2ccc(SC)c(=O)cc21 | -36.8% (active)
14 | CC[C@]12C=CCN3CC[C@@]4(c5cc(NC(=O)COc6cc(O)c7c(=O)cc(-c8ccccc8)oc7c6)c(OC)cc5N(C)[C@H]4[C@@](O)(C(=O)OC)[C@@H]1OC(C)=O)[C@@H]32 | -74.6% (active)
